# Assay results from PubChem BioAssay.
# Results with a measured potency or affinity are listed apart. Activity calls are given as the source filed them. Unless noted, how the calls were made is not given here.
# Biological target: Calcium-dependent protein kinase 1 (Plasmodium falciparum (isolate 3D7)) (UniProt P62344)
# Experiment: PfCDPK1 kinase inhibitors, biochemical, TCAMS library (AID 1159585; cut-off not given, nearly all actives have IC50 up to about 0.98 µM;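 further: inhibitors leave more ATP so luminescence rises with inhibition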)
# Details: recombinant PfCDPK1, Kinase-Glo ATP depletion luminescence
# Chain of Calcium-dependent protein kinase 1 (Plasmodium falciparum (isolate 3D7)) (P62344 whole entry, looked up): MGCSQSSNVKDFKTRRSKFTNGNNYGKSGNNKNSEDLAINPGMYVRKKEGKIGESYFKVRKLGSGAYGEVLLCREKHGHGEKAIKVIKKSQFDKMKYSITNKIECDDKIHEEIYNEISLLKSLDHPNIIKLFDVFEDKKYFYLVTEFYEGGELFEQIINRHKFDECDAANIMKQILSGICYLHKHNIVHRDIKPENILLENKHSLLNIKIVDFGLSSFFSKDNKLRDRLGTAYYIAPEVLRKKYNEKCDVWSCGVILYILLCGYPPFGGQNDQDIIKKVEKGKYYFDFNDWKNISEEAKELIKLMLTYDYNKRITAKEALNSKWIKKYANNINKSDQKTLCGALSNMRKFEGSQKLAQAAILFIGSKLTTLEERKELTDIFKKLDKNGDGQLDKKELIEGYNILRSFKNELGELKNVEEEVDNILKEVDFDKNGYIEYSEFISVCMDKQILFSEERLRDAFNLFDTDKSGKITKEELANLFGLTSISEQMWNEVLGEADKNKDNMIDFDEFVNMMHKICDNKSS
row,SMILES,outcome
1,O=S(=O)(NCCN1CCCC1)c1cccc(-c2ccccc2CNC2Cc3ccccc3C2)c1,inactive
2,CCOC(=O)C(C)(C)Oc1ccc(C(=C2CC(C)(C)CC(C)(C)C2)c2ccc(O)cc2)cc1,inactive
3,Cc1nc(-c2ccc(-c3ccc(NC(=O)c4coc5ccc(N6C[C@@H](C)N[C@@H](C)C6)cc45)cc3)c(C)c2)no1,inactive
4,c1ccc(Oc2ccc(Nc3ccnc4cc(-c5ccc(CN6CCOCC6)o5)ccc34)cc2)nc1,inactive
5,COc1ccc2nc(C)cc(NN=Cc3ccccc3Cl)c2c1,inactive
6,COc1ccc2nccc([C@@H](O)CN3CCC(NCc4ccc5nnsc5c4)CC3)c2c1,inactive
7,CC(C)(C)C1CCc2nc(N)nc(N)c2C1 (configuration not stated),inactive
8,CCN(CC)C(=NCCCCCCN=C(NC(N)=NCc1cccc(Cl)c1)N(CC)CC)NC(N)=NCc1cccc(Cl)c1,inactive
9,O=C(NC1CC1)c1cnc(N2CCCC(c3ccccc3)C2)c(Cl)c1 (configuration not stated),inactive
10,Cc1cc(NCCC(=O)NCCc2ccccc2)nc(NCCc2ccc(F)cc2)n1,inactive
11,CC1(CCc2ccccc2)N=C(N)N=C(N)C1c1ccc(Cl)c(Cl)c1 (configuration not stated),inactive
12,Cn1nccc1C(=O)NCCNCc1ccc(-c2ccc(-c3nc4ccc(C(F)(F)F)cc4[nH]3)cc2)cc1,inactive
13,O=C(Nc1ccc(CN2CCN(S(=O)(=O)c3ccc(Cl)s3)CC2)cc1)c1cccs1,inactive
14,CS(=O)(=O)c1ccc(CNCc2cccc(-c3cccc(-c4nc5ccc(F)cc5[nH]4)c3)c2)cc1,inactive
15,O=C(Cc1cnc[nH]1)Nc1ccc(-c2cccc(-c3nc4ccc(F)cc4[nH]3)c2)cc1,inactive
16,CC(C)(C)OC(=O)N(Cc1cc(-n2nnnc2C(F)(F)F)ccc1O)[C@H]1CCCN(C(=O)OC(C)(C)C)[C@H]1c1ccccc1,inactive

row,SMILES,outcome
1,Cc1ccc(NCc2cccc(F)c2)cc1S(=O)(=O)N[C@@H]1CCN(C#N)C1,inactive
2,Fc1ccc2ncc(Cl)c(CCN3CCC(NCc4cc5c(cn4)OCCO5)CC3)c2c1,inactive
3,O=C(NCC1CCN(Cc2ccc(F)cc2)C1)c1cc(-c2cccc(C(F)(F)F)c2)cs1 (configuration not stated),inactive
4,CN(C)CCOc1cc(NC(=O)Nc2ccc(-c3ccncc3)c(C(F)(F)F)c2)ccc1Cl,inactive
5,CCCCCCCc1ccc(-c2c(C)[nH]c(C)c(Cl)c2=O)cn1,inactive
6,COc1ccc(CNCc2ccc(F)cc2)cc1-c1ccc(OC)c(S(=O)(=O)NCCN2CCCC2)c1,inactive
7,c1ccc(COc2ccc(C3CCCCC3)cc2)nc1,inactive
8,O=C(Nc1cccc(-c2ccc(-c3nc4ccc(F)cc4[nH]3)cc2)c1)c1cccnc1,inactive
9,O=C(Cn1cc(C=C2SC(=NC3CCCC3)N(C3CCCC3)C2=O)c2ccccc21)N1CCCC1,inactive
10,O=C(/C=C/c1ccc(Cl)c(Cl)c1)NC1CCN(CCCNC(=O)c2cccc(Cl)c2)CC1,inactive
11,CCNc1cc(C(=O)N[C@@H](Cc2ccccc2)[C@H](O)CNCCc2ccccc2)cc(N2CCCC2=O)c1,inactive
12,CC(CCc1ccccc1)NCC(O)c1ccc2c(c1)S(=O)(=O)c1ccccc1N2 (configuration not stated),inactive
13,Cc1cc(OCc2ccncc2)cc2c1C(=O)CC(C)(C)O2,inactive
14,COc1ccc2ncc(F)c(CCN3CC[C@H](NCc4cc5c(s4)CCCN5)[C@H](O)C3)c2n1,inactive
15,CNCCNCc1ccc(-c2cccc(-c3nc4ccc(C(F)(F)F)cc4[nH]3)c2)cc1,inactive
16,CN1CCC(C(=O)Nc2cccc(-c3ccc(-c4nc5ccc(C(F)(F)F)cc5[nH]4)s3)c2)CC1,inactive

# Biological target: Plasmodium falciparum protein kinase 6 (PK6, PF3D7_1337100) (UniProt Q8IDW1)
# Sequence (Q8IDW1 1-305): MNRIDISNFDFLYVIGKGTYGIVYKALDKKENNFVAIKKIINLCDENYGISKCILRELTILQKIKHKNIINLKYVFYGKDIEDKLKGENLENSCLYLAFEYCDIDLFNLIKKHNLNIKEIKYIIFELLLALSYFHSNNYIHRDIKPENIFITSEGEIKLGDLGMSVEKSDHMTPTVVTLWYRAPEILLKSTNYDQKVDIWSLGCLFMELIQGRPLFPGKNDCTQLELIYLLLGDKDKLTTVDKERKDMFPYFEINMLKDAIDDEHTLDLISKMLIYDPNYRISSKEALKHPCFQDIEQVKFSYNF
# Experiment: PfPK6 kinase inhibitors, biochemical, TCAMS library (AID 1159586)
# Details: recombinant PfPK6, Kinase-Glo ATP depletion luminescence
row,SMILES,outcome
1,Cc1cc(C2CCN(CCCCNC(=O)c3ccc(NC(=O)c4ccc(Cl)cc4)cc3)CC2)c(C)cc1OCc1cccnc1,inactive
2,CN1CCCN(Cc2ccc(-c3cccc(NC(=O)c4ccc(F)cc4)c3)cc2)CC1,inactive
3,CCCS(=O)(=O)N1CCC(CO)(Cc2ccccc2C(F)(F)F)CC1,inactive
4,Oc1ccc(CCNc2nc(NCCCOc3ccccc3-c3ccc(F)cc3)nc(N3CCNCC3)n2)cc1,inactive
5,O=C(Nc1cccc(-c2cccc(-c3nc4ccccc4[nH]3)c2)c1)N[C@@H]1C[C@H]1c1ccccc1,inactive
6,O=C(Nc1ccc(-c2cccc(-c3nc4ccc(C(F)(F)F)cc4[nH]3)c2)cc1)c1cccnc1,inactive
7,COc1ccc(Cl)cc1S(=O)(=O)Nc1cccc(CCN2CCC(N3CCCCC3)CC2)c1,inactive
8,COc1ccc(-n2ccnc2SCC(=O)Nc2cc(C)ccc2C)c(OC)c1,inactive
9,O=S(=O)(NCCN1CCCC1)c1cccc(-c2ccccc2CNC2Cc3ccccc3C2)c1,inactive
10,CCOC(=O)C(C)(C)Oc1ccc(C(=C2CC(C)(C)CC(C)(C)C2)c2ccc(O)cc2)cc1,inactive
11,Cc1nc(-c2ccc(-c3ccc(NC(=O)c4coc5ccc(N6C[C@@H](C)N[C@@H](C)C6)cc45)cc3)c(C)c2)no1,inactive
12,c1ccc(Oc2ccc(Nc3ccnc4cc(-c5ccc(CN6CCOCC6)o5)ccc34)cc2)nc1,inactive
13,COc1ccc2nc(C)cc(NN=Cc3ccccc3Cl)c2c1,inactive
14,COc1ccc2nccc([C@@H](O)CN3CCC(NCc4ccc5nnsc5c4)CC3)c2c1,inactive
15,CC(C)(C)C1CCc2nc(N)nc(N)c2C1 (configuration not stated),inactive
16,CCN(CC)C(=NCCCCCCN=C(NC(N)=NCc1cccc(Cl)c1)N(CC)CC)NC(N)=NCc1cccc(Cl)c1,inactive
17,O=C(NC1CC1)c1cnc(N2CCCC(c3ccccc3)C2)c(Cl)c1 (configuration not stated),inactive
18,Cc1cc(NCCC(=O)NCCc2ccccc2)nc(NCCc2ccc(F)cc2)n1,inactive
19,CC1(CCc2ccccc2)N=C(N)N=C(N)C1c1ccc(Cl)c(Cl)c1 (configuration not stated),inactive
20,Cn1nccc1C(=O)NCCNCc1ccc(-c2ccc(-c3nc4ccc(C(F)(F)F)cc4[nH]3)cc2)cc1,inactive

row,SMILES,outcome
1,O=C(Nc1ccc(CN2CCN(S(=O)(=O)c3ccc(Cl)s3)CC2)cc1)c1cccs1,inactive
2,CS(=O)(=O)c1ccc(CNCc2cccc(-c3cccc(-c4nc5ccc(F)cc5[nH]4)c3)c2)cc1,inactive
3,O=C(Cc1cnc[nH]1)Nc1ccc(-c2cccc(-c3nc4ccc(F)cc4[nH]3)c2)cc1,inactive
4,CC(C)(C)OC(=O)N(Cc1cc(-n2nnnc2C(F)(F)F)ccc1O)[C@H]1CCCN(C(=O)OC(C)(C)C)[C@H]1c1ccccc1,inactive
5,Cc1ccc(NCc2cccc(F)c2)cc1S(=O)(=O)N[C@@H]1CCN(C#N)C1,inactive
6,Fc1ccc2ncc(Cl)c(CCN3CCC(NCc4cc5c(cn4)OCCO5)CC3)c2c1,inactive
7,O=C(NCC1CCN(Cc2ccc(F)cc2)C1)c1cc(-c2cccc(C(F)(F)F)c2)cs1 (configuration not stated),inactive
8,CN(C)CCOc1cc(NC(=O)Nc2ccc(-c3ccncc3)c(C(F)(F)F)c2)ccc1Cl,inactive
9,CCCCCCCc1ccc(-c2c(C)[nH]c(C)c(Cl)c2=O)cn1,inactive
10,COc1ccc(CNCc2ccc(F)cc2)cc1-c1ccc(OC)c(S(=O)(=O)NCCN2CCCC2)c1,inactive
11,c1ccc(COc2ccc(C3CCCCC3)cc2)nc1,inactive
12,O=C(Nc1cccc(-c2ccc(-c3nc4ccc(F)cc4[nH]3)cc2)c1)c1cccnc1,inactive
13,O=C(Cn1cc(C=C2SC(=NC3CCCC3)N(C3CCCC3)C2=O)c2ccccc21)N1CCCC1,inactive
14,O=C(/C=C/c1ccc(Cl)c(Cl)c1)NC1CCN(CCCNC(=O)c2cccc(Cl)c2)CC1,inactive
15,CCNc1cc(C(=O)N[C@@H](Cc2ccccc2)[C@H](O)CNCCc2ccccc2)cc(N2CCCC2=O)c1,inactive
16,CC(CCc1ccccc1)NCC(O)c1ccc2c(c1)S(=O)(=O)c1ccccc1N2 (configuration not stated),inactive
17,Cc1cc(OCc2ccncc2)cc2c1C(=O)CC(C)(C)O2,inactive
18,COc1ccc2ncc(F)c(CCN3CC[C@H](NCc4cc5c(s4)CCCN5)[C@H](O)C3)c2n1,inactive
19,CNCCNCc1ccc(-c2cccc(-c3nc4ccc(C(F)(F)F)cc4[nH]3)c2)cc1,inactive
20,CN1CCC(C(=O)Nc2cccc(-c3ccc(-c4nc5ccc(C(F)(F)F)cc5[nH]4)s3)c2)CC1,inactive
